Assay [1] is described as follows: Cell Viability - BJ (AID 421; calls by dose curve;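 note: potency is the fitted concentration of half-maximal effect; cells exposed to compound for 40 hours at 37 °C before readout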). The settings on record: BJ fibroblast viability, qHTS. An outline of the steps: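 Cytotoxicity in human BJ foreskin fibroblasts is scored as loss of cellular ATP after a 40-hour exposure, measured by luciferase luminescence. Controls are DMSO and 100 uM tamoxifen.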
Background: In qHTS, concentration-response curves come from the screen itself.

A short description of assay [2]: Cell Viability - Jurkat (AID 426;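 active = dose-dependent loss of cell ATP signal giving a full or clear fitted curve, ranked by lower potency value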;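 note: potency is the fitted concentration of half-maximal effect; cells exposed to compound for 40 hours at 37 °C before ATP read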). The note with it: qHTS. An outline of the steps: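 Cytotoxicity was scored as loss of cellular ATP, measured by luciferase-based luminescence, in Jurkat clone E6-1 cells after 40 h compound treatment; tamoxifen and doxorubicin served as positive controls.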
A short description of assay [3]: Cell Viability - Hek293 (AID 427;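 active = compounds whose dose-response curve shows a full or clear partial loss of cell viability, called from curve shape rather than a numeric limit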;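 note: potency is the fitted concentration of half-maximal effect; cells exposed to compound for 40 hours at 37 °C before reading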). The settings on record: qHTS. Put shortly:
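qHTS, human embryonic kidney (adenovirus-transformed) cells; 40 hr cpd, 37 °C; CellTiter-Glo ATP luminescence. Norm: DMSO = 0, 100 uM tamoxifen = 100% inhibition. Hill-fit AC50.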

Assay [4] can be described thus: Cell Viability - HepG2 (AID 433; calls by dose curve; note: potency is the fitted concentration of half-maximal effect). The settings on record: qHTS. An outline of the steps:
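Read-out is luciferase-based quantitation of cellular ATP as a measure of viable HepG2 cells after 40 h treatment at 37 °C. Signal decrease is scaled between DMSO-only and 100 uM tamoxifen controls, with AC50 fitted by the Hill equation.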

The nature of assay [5]: Cell Viability - MRC5 (AID 434; calls by dose curve;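 note: potency is the fitted concentration of half-maximal effect; cells exposed to compound for 40 hours at 37 °C; potency reflects cytotoxicity seen as loss of intracellular ATP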). The note with it: MRC5 lung fibroblast viability, qHTS. An outline of the steps:
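Decrease in intracellular ATP, quantified by luciferase light output, reflects compound toxicity toward MRC5 cells exposed for 40 hr in complete culture medium. Concentration-response curves, scaled between DMSO and 100 uM tamoxifen, gave AC50 values.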

The nature of assay [6]: Cell Viability - SK-N-SH (AID 435; calls by dose curve;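 note: potency is the fitted concentration of half-maximal effect; compound exposure lasted 40 h at 37 °C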). The note with it: SK-N-SH neuroblastoma cell viability qHTS. Put shortly:
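Luminescent ATP signal served as the viability read-out after 40 hours of compound treatment of human neuroblastoma SK-N-SH cells. Concentration-response data, scaled between DMSO and 100 uM tamoxifen, gave AC50 values by standard Hill modeling.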

The target in assay [7] is Mitogen-activated protein kinase 10 (Mus musculus) (UniProt Q61831). The assay is described as follows: JNK3 AlphaScreen Assay (AID 530; active = well fitted curve in either direction with a large enough effect, not every such curve was filed as active;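 note: kinase came from lysate of stimulated human HepG2 cells; signal reports phosphorylation of biotinylated GST-cJun 1-79 at Ser73 with 10 µM ATP; % is set by controls: 0 for no effect and ±100 for the full control effect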). Put shortly: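 Biotinylated GST-cJun(1-79) served as substrate for JNK3 in HepG2 lysates stimulated with IL-1beta and TNF-alpha. ATP was 10 uM final, pH 7.6. Ser73 phosphorylation was quantified by AlphaScreen (680 nm excitation).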
In general terms: In Alpha technology, singlet oxygen from a donor bead excites a nearby acceptor bead.

Assay [8] is described as follows: Cell Viability - N2a (AID 540).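 Note: cells exposed to compound for 40 h at 37 °C; plate controls were DMSO alone for no effect and tamoxifen control for full effect; nearly all actives have a fitted effect of over 45% in size.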 The settings on record: N2a mouse neuroblastoma cell viability; at 92.2 µM (top of the series). Put shortly:
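In this qHTS cytotoxicity screen, ATP-dependent luciferase luminescence reports viable N2a cells after a 40 hr compound exposure in complete culture medium. Potencies are AC50 values from standard Hill equation fits.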

Assay [9] in a line: Cell Viability - NIH 3T3 (AID 541).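 Note: plate controls were DMSO alone for no effect and tamoxifen positive control for full effect; nearly all actives have a fitted effect of over 25% in size.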 The settings on record: NIH 3T3 cell viability, qHTS; activity change, negative = cytotoxicity: at 92.2 µM (top of the series). Put shortly:
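In this cytotoxicity screen, acute toxicity is scored as an ATP drop measured by CellTiter-Glo in NIH 3T3 fibroblasts following a 40 hr, 37 °C incubation with compound.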

Assay [10] in a line: Cell Viability - HUV-EC-C (AID 542). Note: % is set by controls: 0 for no effect and ±100 for the full control effect; nearly all actives have a fitted effect of over 35% in size. An outline of the steps: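 Concentration-dependent ATP loss in HUV-EC-C cells is the measure. Exposure lasts 40 hr at 37 °C; luminescence follows CellTiter-Glo addition, and Hill fits give AC50.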
The nature of assay [11]: Cell Viability - H-4-II-E (AID 543). Note: % is set by controls: 0 for no effect and ±100 for the full control effect; nearly all actives have a fitted effect of over 35% in size. An outline of the steps:
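AC50 from Hill-modelled qHTS concentration-response curves. H-4-II-E rat hepatoma cells in complete medium, 40 hr exposure at 37 °C, viability by CellTiter-Glo ATP luminescence.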

The nature of assay [12]: Cell Viability - SH-SY5Y (AID 544).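 Note: 0% = DMSO alone and -100% = 100 µM tamoxifen; nearly all actives have a fitted effect of over 55% in size.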 Put shortly: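 Quantitative HTS in SH-SY5Y neuroblastoma cells, 40 hr treatment at 37 °C, ATP content by luciferase luminescence; AC50 from Hill fits.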
A short description of assay [13]: Cell Viability - Mesenchymal (AID 546).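 Note: cells exposed to compound for 40 hours before reading; 0% = DMSO only and -100% = 100 µM tamoxifen.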 An outline of the steps:
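In this qHTS cytotoxicity format, glomerulus-derived human mesenchymal kidney cells received compound for 40 hr, then luciferase-based ATP quantitation. Concentration-response data were fitted with the Hill equation.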

The target in assay [14] is Glucocorticoid receptor (Homo sapiens) (UniProt P04150). The assay is described as follows: GR-GFP Redistribution (AID 450;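 active = compounds whose dose series gives a full or clear partial fitted curve of increased nuclear translocation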; note: potency is the fitted concentration of half-maximal effect). The note with it: U2OS GR-GFP nuclear translocation, laser cytometry, 2 h.
Assay [15] shares this target. The assay is described as follows: GR-EFC Redistribution (AID 451; calls by dose curve; note: potency is the fitted concentration of half-maximal effect). The settings on record: CHO-K1 GR-EFC translocation, beta-gal luminescence, 2 h. An outline of the steps:
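CHO-K1 cells stably expressing nuclear-localized β-gal enzyme acceptor and GR fused C-terminally to the enzyme donor fragment; ligand-driven nuclear translocation restores β-gal by complementation. Compounds titrated up to 46 uM final, 2 h at 37 °C; luminescence read.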

Assay [16] is described as follows: NFAT Signaling Pathway (AID 444; active = well fitted curve in either direction with a large enough effect, not every such curve was filed as active;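 note: carbachol stimulus at about its EC50 of 1 µM final; % is set by controls: 0 for no effect and ±100 for the full control effect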). The settings on record: Jurkat NFAT-bla M1, carbachol, beta-lactamase ratio, 5 h; at 17.2 µM (top of the series) unless noted. Put shortly: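 Jurkat cells carrying an NFAT-driven β-lactamase reporter and co-transfected muscarinic M1 receptor were treated with compound plus carbachol (1 uM final, an EC50 level) for 5 h at 37 °C. CCF4 loading followed for 1 h at RT; 460/530 nm ratio gave %activity.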

Assay [17] is described as follows: Stat Signaling Pathway (AID 446; active = well fitted curve in either direction with a large enough effect, not every such curve was filed as active;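 note: ME-180 cervical cancer cells given 40 pM IL-6 alongside compound; SIE-controlled beta-lactamase reporter measured as 460/530 nm FRET emission ratio; % is set by controls: 0 for no effect and ±100 for the full control effect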). Put shortly:
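Emission at 460 and 530 nm (excitation 405 nm) reports SIE-controlled beta-lactamase in ME-180 cells. Cells received compound with 40 pM IL-6 for 5 hrs at 37 C; data scaled between 300 pM IL-6 and 125 nM JAK-inhibitor controls.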

The values below come from PubChem BioAssay (NCATS).

Values joined by “and” are separate entries in the source; they are usually repeats but may differ in a detail not shown here. Equal values may be shown once. Values without a mark were called inactive. Results filed as inconclusive are left out. Active and inactive are the calls of the source. Unless noted, calls come from the whole dose curve; as a rule, active = well fitted curve in the direction sought with a large enough effect; inconclusive = small, poorly fitted or top-dose-only effect, or another doubt; inactive = no such curve, though single readings can be large; an effect the other way counts as inactive or inconclusive. Bounds are passed on as bounds.

Sequence of Glucocorticoid receptor (Homo sapiens) (P04150 whole entry, looked up): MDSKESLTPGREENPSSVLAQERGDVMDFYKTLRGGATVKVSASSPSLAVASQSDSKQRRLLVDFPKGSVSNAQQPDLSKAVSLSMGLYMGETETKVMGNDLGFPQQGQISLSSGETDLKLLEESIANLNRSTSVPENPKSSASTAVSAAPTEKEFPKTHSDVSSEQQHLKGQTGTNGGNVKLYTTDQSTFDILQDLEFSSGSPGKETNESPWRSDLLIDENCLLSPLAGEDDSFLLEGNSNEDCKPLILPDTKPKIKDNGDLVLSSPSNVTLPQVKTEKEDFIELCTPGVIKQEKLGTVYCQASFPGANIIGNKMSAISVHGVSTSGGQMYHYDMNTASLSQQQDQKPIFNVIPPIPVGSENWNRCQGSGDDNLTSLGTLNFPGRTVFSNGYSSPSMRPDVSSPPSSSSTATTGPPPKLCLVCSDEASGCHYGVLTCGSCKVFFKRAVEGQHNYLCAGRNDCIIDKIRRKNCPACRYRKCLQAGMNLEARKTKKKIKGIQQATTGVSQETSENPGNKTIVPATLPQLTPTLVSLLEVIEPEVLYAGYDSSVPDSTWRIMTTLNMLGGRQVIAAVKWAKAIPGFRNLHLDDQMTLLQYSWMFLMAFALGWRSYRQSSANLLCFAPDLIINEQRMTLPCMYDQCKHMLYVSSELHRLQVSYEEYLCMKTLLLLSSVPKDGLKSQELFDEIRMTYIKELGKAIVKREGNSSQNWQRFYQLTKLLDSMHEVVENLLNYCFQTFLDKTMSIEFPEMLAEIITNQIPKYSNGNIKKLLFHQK

`C[C@H](CCC(=O)O)[C@H]1CC[C@H]2[C@@H]3CC[C@@H]4C[C@H](O)CC[C@]4(C)[C@H]3C[C@H](O)[C@]12C`: the Potency in [1], in [2], in [3], in [4], in assay [5] and in assay [6] was > 92 µM throughout. Further, the result in assay [7] and in assay [13] was inactive. In addition, the activity change, negative = cytotoxicity in [8] is -18.5%; in [9], -91.1% (active). Moreover, the Potency result in assay [10], in assay [11] and in assay [12] was “inactive” each time.

`CC1=CC(=O)NS(=O)(=O)O1`: the Potency in assay [1], in assay [2], in assay [3], in assay [4], in assay [5] and in [6] was > 92 µM each time. For the same molecule, the result in assay [7] and in assay [13] was inactive. For the same molecule, the activity change, negative = cytotoxicity in assay [8] is -19.6%; in assay [9] it was -8.99%. Besides, the Potency entry in assay [10], in assay [11] and in assay [12] was “inactive” each time.

`OCC(O)CO`: the Potency in [1], in assay [2], in assay [3], in assay [4], in assay [5] and in [6] was > 92 µM each time. Besides, the outcome in assay [7] and in [13] was inactive. Besides, the activity change, negative = cytotoxicity in assay [8] was -3.4% and 8.03%; in [9], -10.7% and -2.8%. Further, the Potency entry in assay [10], in assay [11] and in assay [12] was “inactive” each time.

Consider `NC(N)=O`, for which the Potency in assay [1], in assay [2], in [3], in assay [4], in [5] and in assay [6] was > 92 µM each time. In addition, the activity change, negative = cytotoxicity in [8] was 12.5%; in assay [9], -1.75%. Further, the Potency result in [10], in assay [11] and in assay [12] was “inactive” each time. Further, the outcome in assay [13] was inactive.

As for `C[C@@](Cc1ccc(O)c(O)c1)(NN)C(=O)O`, the Potency in [14] and in assay [15] was > 46 µM in each case.

As for `OCl`, the Potency in assay [1], in assay [2], in [3], in [4], in assay [5] and in assay [6] was > 92 µM each time. The molecule was classed as inactive in assay [7] and in assay [13]. Moreover, the activity change, negative = cytotoxicity in [8] was -0.881%; in [9] it was -13.5%. The Potency result in assay [10], in [11] and in assay [12] was “inactive” throughout.

`CC[C@H]1OC(=O)[C@H](C)[C@@H](O[C@H]2C[C@@](C)(OC)[C@@H](O)[C@H](C)O2)[C@H](C)[C@@H](O[C@@H]2O[C@H](C)C[C@H](N(C)C)[C@H]2O)[C@](C)(O)C[C@@H](C)CN(C)[C@H](C)[C@@H](O)[C@]1(C)O`: the Potency in [1], in assay [3], in assay [4] and in assay [5] was > 92 µM each time. The result in [7] and in [13] was inactive. The activity change, negative = cytotoxicity in assay [8] was -23.6%; in [9], -19.1%. For the same molecule, the Potency result in assay [11] is “inactive”.

Consider `OC[C@H]1O[C@@H]2O[C@H]3[C@H](O)[C@@H](O)[C@@H](O[C@H]4[C@H](O)[C@@H](O)[C@@H](O[C@H]5[C@H](O)[C@@H](O)[C@@H](O[C@H]6[C@H](O)[C@@H](O)[C@@H](O[C@H]7[C@H](O)[C@@H](O)[C@@H](O[C@H]1[C@H](O)[C@H]2O)O[C@@H]7CO)O[C@@H]6CO)O[C@@H]5CO)O[C@@H]4CO)O[C@@H]3CO`, for which the Potency in assay [1], in assay [2], in assay [3], in assay [4], in [5] and in assay [6] was > 92 µM throughout. Further, the outcome in [7] and in assay [13] was inactive. In addition, the activity change, negative = cytotoxicity in assay [8] is -3.62%; in assay [9], -6.68%. Further, the Potency entry in assay [10], in [11] and in assay [12] was “inactive” in each case.

Regarding `CC1=CCC2CC1C2(C)C` (stereo not drawn), the Potency in assay [1], in assay [2], in assay [3], in assay [4], in [5] and in assay [6] was > 92 µM in each case. Also, the molecule was called inactive in [7] and in assay [13]. In addition, the activity change, negative = cytotoxicity in assay [8] was 4.74%; in assay [9], -3.47%. The Potency entry in assay [10], in assay [11] and in [12] was “inactive” throughout.

As for `COC(=O)c1ccccc1O`, the Potency in [1], in assay [2], in assay [3], in [4], in assay [5] and in assay [6] was > 92 µM each time. The call in assay [7] and in assay [13] was inactive. Moreover, the activity change, negative = cytotoxicity in [8] is 0.567%; in assay [9] it was 6.05%. For the same molecule, the Potency entry in [10], in assay [11] and in assay [12] was “inactive” in each case.

With `CC/C=C\C/C=C\C/C=C\CCCCCCCC(=O)O`, the Potency in [1], in assay [3], in [4], in [5] and in [6] was > 92 µM each time. Moreover, the molecule was called inactive in assay [7] and in assay [13]. The activity change, negative = cytotoxicity is -20.9% in [8] and -137% (active) in assay [9]. Further, the Potency result in assay [10] and in assay [11] was “inactive” each time.

Regarding `Nc1ccc(N=Nc2ccccc2)c(N)n1`, the Potency in assay [1] is > 92 µM; in [3], > 92 µM; in [4], > 92 µM; in assay [5], > 92 µM; in assay [6] it was > 92 µM; in assay [14], > 20.6 µM. The Potency in assay [15] is > 20.6 µM. For the same molecule, the activity change, negative = inhibition in [16] was -10%. In addition, the outcome in [17] was inactive. Moreover, in [8], the activity change, negative = cytotoxicity is -30.4%.

In the case of `OB(O)O`, the Potency in assay [1], in assay [2], in assay [3], in [4], in [5] and in assay [6] was > 92 µM each time. For the same molecule, the outcome in assay [7] and in [13] was inactive. In addition, the activity change, negative = cytotoxicity is -10.8% in [8] and -22.1% in assay [9]. The Potency entry in assay [10], in [11] and in assay [12] was “inactive” each time.
